The values that follow come from ChEMBL document CHEMBL3988442, “University of Dundee, Small-Polar-MMV Screening Library” (2021).

In all, about 48,000 compounds went through this assay and about 13,000 (27%) showed an effect of 50% or more. This is one part of the list.

The assay has as its system Wolbachia pipientis. Put plainly: Anti-Wolbachia Cell-Based Screen. The arrangement: scale not given: in the data most compounds retested in dose-response had high values. Type of assay: functional. To be noted: 5 µM.
On to `CC(C)COc1cncc(NCCc2nnc3ccccn23)n1`, for which the “Percent Effect” value turned out to be 6.284%.
Turning to `CC(OCC(F)(F)F)C(=O)NCc1ccc(-n2cncn2)nc1` (configuration not stated), the “Percent Effect” value is 6.097%.
With `CO[C@@H]1CCC[C@@H](N(C)C(=O)c2cn3cc(C)ccc3n2)[C@H]1O`, the “Percent Effect” value is recorded as 110.8%.
The result for `O=S(=O)(Nc1nccs1)c1cc(Cl)cc2c1OCC2` reads -24.06%; that for `CC(C)c1ccnc(N[C@H]2COC[C@@H]2N2CCCC2)n1`, 5.714%; that for `CCn1cnnc1CNC(=O)N1CCOC(c2ccc(F)cc2)C1` (configuration not stated), -19.34%.
Consider `Cc1ncsc1CN1CC[C@H]2OCC[C@@]2(C(=O)N2CCCO2)C1`, for which the “Percent Effect” value is -1.32%.
For `O=C(O)C(F)(F)F.O=C(O)C(F)(F)F.O=C1COC2(COCCN(Cc3cccnc3)C2)CN1c1ccccc1` (configuration not stated) the value was -10.32%; for `Cc1ccc(N2CC[C@@H]3[C@@H]2CCN3C(=O)c2cscn2)nn1.O=C(O)C(F)(F)F`, -4.198%.
The result for `Cc1ccccc1C(=O)N1CCCn2nnc(Cn3cccn3)c2C1` reads -4.319%; that for `COc1ccc(CNC[C@H]2COCc3nc4cccnc4n32)cn1`, 2.273%.
The result for `Cc1nc(CNC2CCc3ncnn3C2)oc1C` (configuration not stated) reads -6.098%; that for `CC(C)CC(C)(CNC(=O)c1cnccn1)NC(=O)c1cnccn1` (configuration not stated), 15.43%; that for `CNC(=O)c1cc2ccccc2n1C`, 113.9%.
Turning to `CCc1noc(CN(C)C(=O)COc2cccc(Cl)c2C)n1`, the “Percent Effect” value amounted to 4.111%.
The result for `COc1ncccc1CNC(=O)c1cccc(C)n1` reads 6.477%; that for `Cc1nccc(NCc2cncc3c2CCN(CCN(C)C)C3)n1`, 100%; that for `O=C(Cc1cccc(F)c1)NCCNCc1ccc2c(c1)CCO2`, -2.552%.
For `O=C(CN1CCCc2sccc2C1=O)NC1CCc2nccn2C1` (configuration not stated), the “Percent Effect” value is given as 7.867%.
For `CS(=O)(=O)Cc1nc(CN2CCCc3sccc3C2)cs1` the value was 11.89%; for `CCN(CC1CCOC1)C(=O)c1ccc(N2CCOCC2)c(F)c1` (configuration not stated), 110.6%.
For `CC(=O)N1CCN(CC(C)(O)c2cccc(C(F)(F)F)c2)CC1` (configuration not stated) the value was 108.1%; for `CCOCCN1CCN(CCOC)CC1C` (configuration not stated), -2.366%; for `CN(Cc1ccc(Cl)s1)C(=O)Nc1ccc(N(C)C)nc1`, 10.16%.
The result for `Cc1nccc(-c2ccccc2)c1C(=O)N1CCC2(CCCO2)CC1` reads -10.01%.
For the compound `O=C(NCc1cccnc1)N1CCSCC1CCO` (configuration not stated), the “Percent Effect” value is listed as -15.06%.
The result for `Cc1cnc(NC(=O)c2cccc(CN(C)Cc3ncccc3C)c2)s1` reads 0.1885%.
For `COCC1CCN(C(=O)c2cc(-c3ccco3)nc3c(Cl)cccc23)C1` (configuration not stated) the value was -13.75%; for `CN1C[C@@H](NC(=O)c2cc(F)cc(F)c2)C[C@H]1C(=O)NCc1ncc[nH]1`, 4.795%.
For `O=C(NCC(F)(F)F)C(c1cccnc1)N1CCCC1` (configuration not stated) the value was -5.02%; for `COc1cccc(COCC(O)CN(C)c2ccc(C)cc2C)c1` (configuration not stated), 0.5373%.
Turning to `CN(C)C(CNC(=O)c1cc2c([nH]c1=O)CCCC2=O)c1ccsc1` (configuration not stated), the “Percent Effect” value was 7.24%.
On to `CN(C)C(=O)CO[C@@H]1CN(Cc2ccccc2F)[C@@H]2CCCO[C@@H]21.O=C(O)C(F)(F)F`, for which the “Percent Effect” value worked out at -3.753%.
Turning to `Cc1cc(-c2ccc(=O)n(C3CCN(C(=O)C4CC4)CC3)n2)c(C)o1`, the “Percent Effect” value is 96.13%.
The result for `NS(=O)(=O)NCC1(c2ccccc2Br)CC1` reads -0.7264%; that for `CC(C)(C)c1nc(CNC2CCCN(c3cccnn3)C2)no1` (configuration not stated), -17.48%.
Regarding `CCOCCN1CCN(Cc2nnc(C3CC3)o2)CC1CC` (configuration not stated), the “Percent Effect” value was 2.687%.
The result for `Cn1nc(C2CCNCC2)c2c(C(=O)NC3CC3)cc(C3CC3)nc21` reads 128.7%; that for `Cn1cnnc1CN1CCC2(CCCN(C3CCCC3)C2=O)C1` (configuration not stated), 103.4%.
Consider `CCOC(=O)c1sc2ccsc2c1CNC(=O)C(C)(C)C#N`, for which the “Percent Effect” value amounted to 61.27%.
Regarding `O=C(NCC1(Sc2ccccc2)CC1)c1c[nH]nn1`, the “Percent Effect” value was 96.18%.
The result for `COCCN(CCC#N)S(=O)(=O)c1ccc(F)cc1Cl` reads -17.33%; that for `O=S(=O)(NCC(c1ccsc1)N1CCCCCC1)c1cccs1` (configuration not stated), 116.8%; that for `Cc1ccc(NC2CCN(C(=O)COc3cccnc3)CC2)nn1`, 0.9961%.
As for `CC(=O)N1C[C@H]2C3(CCN(S(C)(=O)=O)CC3)CC[C@@]2(C(=O)N(C)C)C1`, the “Percent Effect” value is listed as -15.61%.
The result for `CC(C)CCN(C(=O)c1cccc(NC(N)=O)c1)C1CC1` reads -12.61%; that for `CCCc1cnc(C)nc1NCCc1nc(C)cc(=O)[nH]1`, 11.65%.
Turning to `COCC(=O)N1CCC2(CCCN(Cc3ccc(Cl)cc3)CC2)CC1`, the “Percent Effect” value is reported as -3.814%.
As for `CC(C)CN1CCC(C(=O)NCCNC(=O)c2ccccc2)CC1`, the “Percent Effect” value is 10.43%.
`C[C@@H]1CN(C(=O)c2ccc(C#N)nc2)CC[C@@]1(O)C1CCOCC1`: the “Percent Effect” value is -17.54%.
For `COc1cc(C(=O)NC(CC(=O)O)c2cccs2)cc(Cl)c1OC` (configuration not stated) the value was 14.71%; for `CC(=O)NC1CCCN(C(=O)CNc2cccc(C)c2Cl)C1` (configuration not stated), 6.978%; for `CNC(=O)[C@@]12CCCN(c3ncccn3)[C@@H]1CN(c1ncc(C)cn1)C2`, -6.772%.
For `CNC(=O)N1CCc2cc(C(=O)NCC3CC3)c(NC(C)C)nc2CC1` the value was 0.2326%.
For `CN(C)CCN1CCC(CNCc2c[nH]nc2C(C)(C)C)CC1` the value was 106%; for `Cn1c(=O)[nH]c2cc(C(=O)OCCCn3ccccc3=O)ccc21`, -6.987%; for `CCc1n[nH]c(C2CN(C(=O)c3ccnc(C4CC4)n3)CCO2)n1` (configuration not stated), 101.3%.
For `COc1ccccc1Oc1ncccc1CNC(=O)[C@@H](N)CCO`, the “Percent Effect” value is on record as -18.01%.
For `COC(=O)c1ccc(F)c(Cn2nc(C)cc2C)c1` the value was -3.045%; for `Cc1nc(-c2ccoc2)n(CC(=O)NCC(C)C)c1C`, 121.2%.
`Cn1cnc(S(=O)(=O)Nc2cc(C(N)=O)ccc2Cl)c1`: the “Percent Effect” value is -10.15%.
On to `Cc1cc(C)c(C(=O)N2CCOC(c3cccs3)C2)c(=O)[nH]1` (configuration not stated), for which the “Percent Effect” value is -5.418%.
